Measured values from the supplement of paper PMC11732987, “Enantioselective OTUD7B fragment discovery through chemoproteomics screening and high-throughput optimisation” (Communications Chemistry, 2025).

How the values were obtained:
Experiment in all cases: log2 ratio of Biotin-Ahx-Ub-VS probe labelling (fragment/DMSO); higher = less target engagement (more negative = stronger competition), active = hit call of the paper (q ≤ 0.05, log2 ratio ≤ -1)
Settings in all cases: compound concentration: 200 uM; treatment time: 3 h
UniProt O00507 = molecular target: UniProt O00507
Method in brief: (§1)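 Labelled DUBs were enriched with NeutrAvidin, digested with LysC and trypsin, and run by diaPASEF LC-MS/MS. The labelling used Biotin-Ahx-Ub-VS at 0.5 µM final for 1 h on HEK293T lysate (495 µg per sample) previously treated in triplicate with fragment at 200 µM or vehicle for 3 h. Values are average log2 fragment/vehicle ratios by unpaired t-test on global-median-normalised Spectronaut quantities of proteins with ≥2 unique peptides.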

UniProt P51784 = molecular target: UniProt P51784
Method in brief: as §1

UniProt Q5T2D3 = molecular target: T1, UniProt Q5T2D3
T1 sequence (whole entry): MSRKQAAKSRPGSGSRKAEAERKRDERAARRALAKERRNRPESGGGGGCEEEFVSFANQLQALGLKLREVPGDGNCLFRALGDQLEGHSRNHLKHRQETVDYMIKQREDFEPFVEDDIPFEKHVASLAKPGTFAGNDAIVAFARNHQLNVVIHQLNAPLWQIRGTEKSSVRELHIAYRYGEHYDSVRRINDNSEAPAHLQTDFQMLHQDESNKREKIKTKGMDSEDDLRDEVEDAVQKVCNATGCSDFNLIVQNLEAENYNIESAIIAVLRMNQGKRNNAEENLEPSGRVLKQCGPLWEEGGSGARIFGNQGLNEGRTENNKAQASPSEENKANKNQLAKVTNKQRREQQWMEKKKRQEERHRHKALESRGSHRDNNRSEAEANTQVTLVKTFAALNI
Method in brief: as §1

UniProt Q8TE49 = molecular target: T2, UniProt Q8TE49
T2 sequence (whole entry): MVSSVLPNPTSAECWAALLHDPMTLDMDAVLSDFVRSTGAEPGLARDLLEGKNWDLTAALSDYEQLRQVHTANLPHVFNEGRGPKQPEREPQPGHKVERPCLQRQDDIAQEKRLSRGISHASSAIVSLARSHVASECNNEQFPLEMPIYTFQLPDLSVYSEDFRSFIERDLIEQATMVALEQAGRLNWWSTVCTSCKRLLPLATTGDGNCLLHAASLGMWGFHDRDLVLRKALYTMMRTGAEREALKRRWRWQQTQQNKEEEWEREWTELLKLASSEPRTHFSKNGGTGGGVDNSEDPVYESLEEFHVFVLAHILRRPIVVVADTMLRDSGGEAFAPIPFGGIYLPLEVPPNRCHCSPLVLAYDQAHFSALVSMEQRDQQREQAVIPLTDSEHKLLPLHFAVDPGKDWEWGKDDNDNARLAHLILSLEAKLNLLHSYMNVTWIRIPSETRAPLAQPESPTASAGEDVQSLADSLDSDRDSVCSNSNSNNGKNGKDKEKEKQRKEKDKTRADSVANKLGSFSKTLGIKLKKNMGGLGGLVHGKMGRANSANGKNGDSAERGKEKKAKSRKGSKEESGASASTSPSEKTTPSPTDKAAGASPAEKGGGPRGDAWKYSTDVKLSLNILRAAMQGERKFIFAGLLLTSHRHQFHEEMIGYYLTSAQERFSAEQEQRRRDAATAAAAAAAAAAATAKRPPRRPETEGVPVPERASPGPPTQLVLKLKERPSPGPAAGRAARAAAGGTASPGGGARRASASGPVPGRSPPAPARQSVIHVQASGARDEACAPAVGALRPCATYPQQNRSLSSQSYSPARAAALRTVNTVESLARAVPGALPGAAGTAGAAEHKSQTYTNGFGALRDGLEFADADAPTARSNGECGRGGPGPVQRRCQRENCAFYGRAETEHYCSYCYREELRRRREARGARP
Method in brief: as §1

UniProt Q9P2H5 = molecular target: T3, UniProt Q9P2H5
T3 sequence (whole entry): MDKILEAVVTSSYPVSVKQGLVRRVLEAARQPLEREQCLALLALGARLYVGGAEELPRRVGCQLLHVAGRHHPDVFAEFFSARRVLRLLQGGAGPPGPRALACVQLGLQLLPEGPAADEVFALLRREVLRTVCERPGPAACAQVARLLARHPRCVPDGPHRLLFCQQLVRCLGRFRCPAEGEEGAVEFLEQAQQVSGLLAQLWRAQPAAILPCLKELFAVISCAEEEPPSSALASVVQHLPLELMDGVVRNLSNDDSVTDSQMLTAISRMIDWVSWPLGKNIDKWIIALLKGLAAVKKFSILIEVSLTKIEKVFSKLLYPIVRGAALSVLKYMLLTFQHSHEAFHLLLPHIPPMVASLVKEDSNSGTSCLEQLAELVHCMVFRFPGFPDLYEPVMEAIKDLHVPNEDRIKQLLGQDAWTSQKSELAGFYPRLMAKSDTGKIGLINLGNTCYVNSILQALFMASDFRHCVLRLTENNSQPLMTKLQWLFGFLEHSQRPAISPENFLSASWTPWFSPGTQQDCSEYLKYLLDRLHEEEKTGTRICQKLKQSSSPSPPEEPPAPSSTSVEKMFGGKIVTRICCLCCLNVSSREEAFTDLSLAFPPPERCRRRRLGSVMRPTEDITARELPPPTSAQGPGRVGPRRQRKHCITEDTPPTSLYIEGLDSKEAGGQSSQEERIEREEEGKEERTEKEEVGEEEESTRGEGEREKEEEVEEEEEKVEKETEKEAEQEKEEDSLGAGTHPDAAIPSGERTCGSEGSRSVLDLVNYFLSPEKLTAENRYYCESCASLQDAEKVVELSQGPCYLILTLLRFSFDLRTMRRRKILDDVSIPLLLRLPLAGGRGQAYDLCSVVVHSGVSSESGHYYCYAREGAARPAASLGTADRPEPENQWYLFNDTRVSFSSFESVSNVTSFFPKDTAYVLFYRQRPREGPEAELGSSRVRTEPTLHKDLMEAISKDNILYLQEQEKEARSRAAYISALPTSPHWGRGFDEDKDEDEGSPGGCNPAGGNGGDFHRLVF
Method in brief: as §1

UniProt Q9UGI0 = molecular target: T4, UniProt Q9UGI0
T4 sequence (whole entry): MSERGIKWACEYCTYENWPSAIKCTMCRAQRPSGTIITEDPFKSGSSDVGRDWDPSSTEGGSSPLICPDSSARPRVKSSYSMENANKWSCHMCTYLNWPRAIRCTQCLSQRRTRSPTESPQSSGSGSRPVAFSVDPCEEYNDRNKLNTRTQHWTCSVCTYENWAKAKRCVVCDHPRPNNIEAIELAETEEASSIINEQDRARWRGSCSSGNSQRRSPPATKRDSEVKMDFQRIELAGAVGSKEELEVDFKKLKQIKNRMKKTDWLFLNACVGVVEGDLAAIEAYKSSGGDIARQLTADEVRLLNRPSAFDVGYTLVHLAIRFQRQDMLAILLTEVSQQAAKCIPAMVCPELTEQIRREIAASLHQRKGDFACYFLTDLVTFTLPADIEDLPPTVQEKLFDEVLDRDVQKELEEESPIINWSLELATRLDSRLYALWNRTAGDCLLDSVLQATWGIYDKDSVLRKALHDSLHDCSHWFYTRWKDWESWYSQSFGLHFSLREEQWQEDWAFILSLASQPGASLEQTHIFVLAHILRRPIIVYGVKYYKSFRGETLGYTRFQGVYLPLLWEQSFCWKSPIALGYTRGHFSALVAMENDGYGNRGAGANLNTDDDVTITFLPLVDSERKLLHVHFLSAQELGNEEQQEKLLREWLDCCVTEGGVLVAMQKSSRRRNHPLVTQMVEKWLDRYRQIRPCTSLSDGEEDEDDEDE
Method in brief: as §1

YOD1 = molecular target: T5, YOD1 (UniProt Q5VVQ6)
T5 sequence (whole entry): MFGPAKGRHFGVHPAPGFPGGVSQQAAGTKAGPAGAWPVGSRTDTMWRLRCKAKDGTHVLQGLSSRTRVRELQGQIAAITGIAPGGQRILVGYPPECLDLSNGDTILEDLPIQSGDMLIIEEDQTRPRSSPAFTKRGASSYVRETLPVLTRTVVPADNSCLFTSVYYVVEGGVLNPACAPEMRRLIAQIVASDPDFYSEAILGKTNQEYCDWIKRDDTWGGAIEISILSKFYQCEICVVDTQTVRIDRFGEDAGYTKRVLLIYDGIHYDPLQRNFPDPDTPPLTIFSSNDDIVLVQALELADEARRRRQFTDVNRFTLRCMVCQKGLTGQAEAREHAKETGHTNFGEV
Method in brief: as §1

Measured: log2 ratio of Biotin-Ahx-Ub-VS probe labelling

Sequence of UniProt P51784 (P51784 whole entry): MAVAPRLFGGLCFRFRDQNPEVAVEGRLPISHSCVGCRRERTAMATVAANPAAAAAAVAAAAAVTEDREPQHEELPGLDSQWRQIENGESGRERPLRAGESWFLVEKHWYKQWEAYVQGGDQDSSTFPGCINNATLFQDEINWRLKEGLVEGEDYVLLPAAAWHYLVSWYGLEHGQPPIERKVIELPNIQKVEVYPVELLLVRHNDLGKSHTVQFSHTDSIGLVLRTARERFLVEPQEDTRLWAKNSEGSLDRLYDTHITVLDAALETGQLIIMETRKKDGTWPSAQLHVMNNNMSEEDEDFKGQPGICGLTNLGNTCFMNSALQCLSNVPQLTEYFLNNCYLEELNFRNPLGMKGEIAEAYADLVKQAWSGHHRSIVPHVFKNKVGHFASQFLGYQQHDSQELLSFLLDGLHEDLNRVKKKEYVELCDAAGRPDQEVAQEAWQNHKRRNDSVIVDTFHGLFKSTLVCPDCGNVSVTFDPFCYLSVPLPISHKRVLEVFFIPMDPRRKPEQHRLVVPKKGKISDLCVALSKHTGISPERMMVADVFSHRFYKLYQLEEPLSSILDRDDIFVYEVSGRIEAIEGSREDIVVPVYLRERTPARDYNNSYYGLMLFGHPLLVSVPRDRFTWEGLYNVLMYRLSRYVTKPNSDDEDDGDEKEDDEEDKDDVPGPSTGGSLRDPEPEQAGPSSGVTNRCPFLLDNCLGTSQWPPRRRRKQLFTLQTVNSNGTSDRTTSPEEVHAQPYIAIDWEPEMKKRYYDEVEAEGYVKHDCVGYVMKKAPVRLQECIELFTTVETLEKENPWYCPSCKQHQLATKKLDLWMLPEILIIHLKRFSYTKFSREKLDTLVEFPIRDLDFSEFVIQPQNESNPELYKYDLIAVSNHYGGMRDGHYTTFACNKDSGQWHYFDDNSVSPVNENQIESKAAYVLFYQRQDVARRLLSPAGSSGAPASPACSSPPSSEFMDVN
Sequence of UniProt O00507 (O00507 whole entry, the tested form may be a part): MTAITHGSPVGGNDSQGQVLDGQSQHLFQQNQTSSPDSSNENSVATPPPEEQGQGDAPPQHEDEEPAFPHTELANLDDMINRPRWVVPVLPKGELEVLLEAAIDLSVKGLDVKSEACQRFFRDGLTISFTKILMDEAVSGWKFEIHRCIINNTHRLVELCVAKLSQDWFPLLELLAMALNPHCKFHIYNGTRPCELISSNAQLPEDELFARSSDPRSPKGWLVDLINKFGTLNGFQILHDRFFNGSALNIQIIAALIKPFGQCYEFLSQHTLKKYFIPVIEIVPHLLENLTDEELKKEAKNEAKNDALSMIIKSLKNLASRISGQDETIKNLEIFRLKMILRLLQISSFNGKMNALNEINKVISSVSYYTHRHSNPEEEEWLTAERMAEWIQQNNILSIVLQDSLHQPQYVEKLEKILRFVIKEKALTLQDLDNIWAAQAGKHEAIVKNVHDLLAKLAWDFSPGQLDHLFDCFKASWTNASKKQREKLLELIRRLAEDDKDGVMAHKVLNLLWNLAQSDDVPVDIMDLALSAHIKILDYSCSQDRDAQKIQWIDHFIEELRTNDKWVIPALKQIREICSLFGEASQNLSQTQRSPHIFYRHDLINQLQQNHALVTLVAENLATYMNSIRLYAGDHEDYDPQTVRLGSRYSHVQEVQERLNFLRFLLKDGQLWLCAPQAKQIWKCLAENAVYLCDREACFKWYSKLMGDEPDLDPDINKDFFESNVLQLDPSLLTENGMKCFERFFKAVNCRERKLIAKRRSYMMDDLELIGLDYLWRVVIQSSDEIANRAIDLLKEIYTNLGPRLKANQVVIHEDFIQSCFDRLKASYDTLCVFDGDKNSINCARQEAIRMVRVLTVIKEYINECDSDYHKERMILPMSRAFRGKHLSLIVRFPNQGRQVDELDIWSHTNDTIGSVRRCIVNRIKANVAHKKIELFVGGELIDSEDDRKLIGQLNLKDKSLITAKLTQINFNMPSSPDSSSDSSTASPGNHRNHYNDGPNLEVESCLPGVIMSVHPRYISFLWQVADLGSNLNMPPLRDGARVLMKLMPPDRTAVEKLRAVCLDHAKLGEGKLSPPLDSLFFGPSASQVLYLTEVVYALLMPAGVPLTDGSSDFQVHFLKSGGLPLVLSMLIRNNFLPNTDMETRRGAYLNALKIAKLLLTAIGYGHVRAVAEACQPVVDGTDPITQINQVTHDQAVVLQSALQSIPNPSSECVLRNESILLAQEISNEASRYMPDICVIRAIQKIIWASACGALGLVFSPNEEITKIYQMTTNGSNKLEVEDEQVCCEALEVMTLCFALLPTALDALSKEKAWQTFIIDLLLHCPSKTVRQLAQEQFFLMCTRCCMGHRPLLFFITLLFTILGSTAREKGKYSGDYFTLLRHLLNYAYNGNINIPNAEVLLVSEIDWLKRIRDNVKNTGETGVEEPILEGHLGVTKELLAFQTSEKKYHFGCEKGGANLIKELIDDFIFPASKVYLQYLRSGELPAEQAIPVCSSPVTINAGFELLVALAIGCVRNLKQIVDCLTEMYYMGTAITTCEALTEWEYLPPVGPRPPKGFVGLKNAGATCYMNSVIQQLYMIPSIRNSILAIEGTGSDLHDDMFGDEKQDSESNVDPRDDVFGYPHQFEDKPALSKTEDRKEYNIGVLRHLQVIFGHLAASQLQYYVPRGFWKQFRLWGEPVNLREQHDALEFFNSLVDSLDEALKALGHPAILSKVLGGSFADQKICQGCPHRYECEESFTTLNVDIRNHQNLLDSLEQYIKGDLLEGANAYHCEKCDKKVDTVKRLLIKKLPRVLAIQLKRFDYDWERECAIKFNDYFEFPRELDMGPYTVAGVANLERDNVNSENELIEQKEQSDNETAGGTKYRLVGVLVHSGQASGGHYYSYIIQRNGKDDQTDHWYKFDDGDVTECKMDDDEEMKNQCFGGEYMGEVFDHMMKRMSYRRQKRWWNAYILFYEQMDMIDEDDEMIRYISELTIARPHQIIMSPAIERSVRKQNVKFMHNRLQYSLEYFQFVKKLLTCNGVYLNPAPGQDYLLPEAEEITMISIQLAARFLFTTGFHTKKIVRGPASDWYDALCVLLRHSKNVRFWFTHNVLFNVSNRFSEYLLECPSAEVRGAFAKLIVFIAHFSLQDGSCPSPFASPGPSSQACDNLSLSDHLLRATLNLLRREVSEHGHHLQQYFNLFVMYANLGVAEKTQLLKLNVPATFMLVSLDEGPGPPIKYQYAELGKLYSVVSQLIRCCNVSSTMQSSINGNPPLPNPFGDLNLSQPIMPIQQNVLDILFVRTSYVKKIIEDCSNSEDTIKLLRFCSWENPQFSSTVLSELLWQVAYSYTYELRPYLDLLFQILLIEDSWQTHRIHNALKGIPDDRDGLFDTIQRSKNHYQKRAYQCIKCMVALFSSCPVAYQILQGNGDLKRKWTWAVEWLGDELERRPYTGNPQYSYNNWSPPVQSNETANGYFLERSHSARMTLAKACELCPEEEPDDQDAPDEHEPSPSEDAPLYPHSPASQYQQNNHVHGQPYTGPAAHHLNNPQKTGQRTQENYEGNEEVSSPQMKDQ

O=C(CN1CCN(C(=O)CCl)CC1)Nc1cccc(F)c1
inactive: UniProt O00507 0.00838 | UniProt P51784 -0.0576 | UniProt Q5T2D3 -0.264 | UniProt Q8TE49 -0.292 | UniProt Q9P2H5 -0.486 | UniProt Q9UGI0 -0.37 | YOD1 0.0312

O=C(CCl)N(C1=CCCCC1)C1CC1
inactive: UniProt O00507 0.309 | UniProt P51784 -0.0543 | UniProt Q5T2D3 -0.118 | UniProt Q8TE49 -0.435 | UniProt Q9P2H5 -0.351 | UniProt Q9UGI0 0.0561 | YOD1 -0.0863

CC(NC(=O)CCl)c1cc2n(n1)CCCC2.Cl (stereo not drawn)
inactive: UniProt O00507 0.229 | UniProt P51784 0.0045 | UniProt Q5T2D3 0.0101 | UniProt Q8TE49 -0.631 | UniProt Q9P2H5 -0.0486 | UniProt Q9UGI0 0.22 | YOD1 -0.00538

O=C(CCl)NCc1ccc(N2CCOCC2)c(F)c1
inactive: UniProt O00507 0.631 | UniProt P51784 0.16 | UniProt Q5T2D3 -0.134 | UniProt Q8TE49 -0.275 | UniProt Q9P2H5 -0.291 | UniProt Q9UGI0 -0.051 | YOD1 0.276
